# Assay results: PubChem BioAssay
# Activity calls are given as the source filed them.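 Rule for the calls, unless noted: active = z-score of at least 1.8 in each of two replicates, scored against plate mean and spread of sample wells; inactive = the rest.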
# Tests used:
# [1] = MELAS cybrid and Rieske KO viability enhancers – cell-based, MELAS cybrids, Rieske KO mouse fibroblasts, CellTiter-Glo, primary screen (AID 1508586;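 active = mean z-score across replicates of 1.96 or higher in either the MELAS or the Rieske mutant cell line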;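 note: test concentration not given here; z relative to plate mean and SD of compound and empty wells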); settings: low glucose
# [2] = galactose survival enhancers in mitochondrial complex I cybrids – cell-based, galactose medium, ATP luminescence, primary screen (AID 1645843); settings: complex I mutant cybrid cells, 72 h, stronger effect = higher value;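 note: positive z means more ATP and so rescue of galactose-driven cybrid death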
# [3] = MELAS cybrid survival, CellTiter-Glo 48 h, stronger effect = higher value
# [4] = Rieske KO mouse fibroblast survival, CellTiter-Glo 72 h
SMILES,"z-score [1, 3]","z-score [1, 4]",z-score [2]
O=C(c1nn(Cc2ccncc2)c2c1CN(Cc1ccsc1)CC2)N1CCCC1,-0.1 (inactive),0.631,0.36 (inactive)
COc1ccc(CN2C(=O)N(C)C3(CCN(Cc4nc(-c5ccccc5)cs4)CC3)C2=O)cc1,-0.259 (inactive),-0.0505,-0.2 (inactive)
Cn1nc(C(=O)N2CCCCCC2)c2c1CCC(NCc1ccc(C(F)(F)F)cc1)C2 (stereo not drawn),-0.174 (inactive),-0.22,1.12 (inactive)
CC1=C(C(=O)N2CC(=O)N(CC(C)C)CC(OCc3ccccc3)C2)OCCO1 (stereo not drawn),0.636 (inactive),-0.606,0.39 (inactive)
CN(C)C(=O)c1nn(Cc2ccccc2)c2c1CN(C(=O)C1CC(=O)Nc3ccccc31)CC2 (stereo not drawn),-0.404 (inactive),-0.253,0.725 (inactive)
C=CCn1nc(C(=O)N2CCCCCC2)c2c1CCC(NCc1cc(-c3ccccc3)on1)C2 (stereo not drawn),-0.0315 (inactive),0.236,-1.62 (inactive)
COc1cccc(COC2CN(Cc3ccccn3)C(=O)CN(C(=O)c3ccc(C)s3)C2)c1 (stereo not drawn),-0.406 (inactive),0.0344,0.91 (inactive)
O=C(NCc1cccc(F)c1)N[C@H]1C[C@H]2C(=O)N[C@@H](COCc3ccccc3)C(=O)N2C1,0.777 (inactive),-0.345,-0.285 (inactive)
COC(=O)c1c(NC(=O)C2CC2)c2cc(NC3CCOCC3)cnc2n1Cc1ccccc1,-0.892 (inactive),0.482,-0.845 (inactive)
Cc1csc(SCC(=O)N2CCc3c(cc(-c4csc5ccccc45)c(=O)n3C)C2)n1,-0.151 (inactive),0.398,1.5 (inactive)
CCCCNC(=O)[C@@H]1C[C@H](CN2CCOCC2)CN(CCc2ccccc2)C1,1.78 (inactive),-0.178,-0.965 (inactive)
CCc1nc(CNc2cc(C(=O)NCc3ccccn3)cc(S(=O)(=O)N3CCCC3)c2)c(C)[nH]1,-0.302 (inactive),-0.597,0.97 (inactive)
COCC(=O)Nc1c(C(=O)OC)n(C)c2ncc(NCc3cnn(C)c3C)cc12,-0.241 (inactive),-0.209,-0.64 (inactive)
CC(C)CNc1cc(C(=O)NC2Cc3ccccc3C2)cc(S(=O)(=O)NC(C)C)c1,0.0668 (inactive),-0.0556,-1.6 (inactive)
COCCn1c(C(=O)OC)c(NC(=O)c2ccco2)c2cc(NC3CCc4ccccc4C3)cnc21 (stereo not drawn),9.06 (active),-2,-1.68 (inactive)
CN(C)CCCNC(=O)[C@@H]1C[C@H](CN2CCOCC2)CN(CCc2ccccc2)C1,-0.339 (inactive),-0.139,-0.365 (inactive)
CN1CCCC1CCNC(=O)c1cc(-c2ccccc2)cc(S(=O)(=O)N2CCSCC2)c1 (stereo not drawn),-0.508 (inactive),-0.0913,0.505 (inactive)
COc1ccc(CN2C[C@@H](CN3CCOCC3)C[C@@H](C(=O)NCC(C)C)C2)cc1OC,0.036 (inactive),-0.053,0.1 (inactive)

SMILES,"z-score [1, 3]","z-score [1, 4]",z-score [2]
CCN1C(=O)N(Cc2cccc(OC)c2)C(=O)C12CCN(CC1CC=CCC1)CC2 (stereo not drawn),-0.681 (inactive),-0.854,-0.435 (inactive)
O=C(C1COc2ccccc2C1)N1CC(=O)N(C2CCCCC2)CC(OCc2ccccn2)C1 (stereo not drawn),0.04 (inactive),-1.17,2.08 (inactive)
COc1cccc(-c2cc3c(n(Cc4ccccn4)c2=O)CCN(C(=O)c2csc(C)n2)C3)c1,-0.876,3.95,-0.495 (inactive)
COCCn1c(C(=O)OC)c(NC(=O)Cc2ccccc2)c2cc(NC(C)CCO)cnc21 (stereo not drawn),-0.113 (inactive),0.262,-0.97 (inactive)
COCCCN1C(=O)N(Cc2ccccc2)C(=O)C12CCN(Cc1ccc(-c3ccco3)cc1)CC2,0.678 (inactive),0.032,-1.64 (inactive)
Cc1csc(-c2cc(C(=O)N(C)C3CCN(C)CC3)cc(S(=O)(=O)N3CCOCC3)c2)c1,-0.654 (inactive),-0.32,0.47 (inactive)
O=C(NCCn1cncn1)c1cc(-c2ccccc2)cc(S(=O)(=O)N2CCSCC2)c1,-0.182 (inactive),0.272,1.56 (inactive)
COC(=O)c1c(NC(C)=O)c2cc(NCc3sccc3C)cnc2n1CC1CCCO1 (stereo not drawn),0.213 (inactive),0.989,-0.82 (inactive)
NCCCC[C@@H]1NC(=O)[C@@H]2C[C@H](NCc3nc(-c4ccccc4)cs3)CN2C1=O,-0.0314 (inactive),0.0831,-0.77 (inactive)
COc1cc(CN2CCc3c(cc(Cc4ccccc4C)c(=O)n3CC3CC3)C2)ccc1O,-0.322 (inactive),-0.319,-1.32 (inactive)
O=C(Oc1ccccc1)N1CCN2C(=O)[C@@H]3C[C@@H](O)CN3C(=O)[C@H]2C1,1.95 (inactive),-0.267,-0.655 (inactive)
O=C(Cn1cnc2ccccc21)N1CCc2c(cc(-c3cccc(Cl)c3)c(=O)n2CC2CC2)C1,0.334 (inactive),-0.586,-0.315 (inactive)
O=C(c1nn(Cc2ccccn2)c2c1CN(C/C=C/c1ccco1)CC2)N1CCc2ccccc2C1,-0.442 (inactive),-0.213,-0.345 (inactive)
CCCn1nc(C(=O)N2CCCCC2)c2c1CCC(NCc1cccnc1)C2 (stereo not drawn),-0.0243 (inactive),-0.185,-1.06 (inactive)
CC(C)[C@@H]1NC(=O)[C@@H]2C[C@H](NC(=O)c3cc(C(C)(C)C)nn3C)CN2C1=O,0.0639 (inactive),0.0296,-0.355 (inactive)
CC(C)/C=C/CNc1cc(C(=O)NCc2cn3ccccc3n2)cc(S(=O)(=O)NC(C)C)c1,1.64 (inactive),-0.726,-1.65 (inactive)
CC(C)CCN1C(=O)N(C(C)C)C(=O)C12CCN(Cc1ccc(CN3CCCCC3)s1)CC2,-0.0425 (inactive),-0.0124,1.27 (inactive)
CCc1nc(CNc2cc(C(=O)N[C@H](C)c3ccc(OC)cc3)cc(S(=O)(=O)N(C)C)c2)c(C)[nH]1,-0.507 (inactive),-0.167,0.08 (inactive)
